Among all 330,000 compounds or so, about 3,800 (1.2%) were called active. The sample holds actives, similar compounds and a random draw of the others, so the mix is not that of the screen. Rule as the data show it: active = inhibition above about 15%; inconclusive = no clear call, values can overlap the other calls; inactive = below that.

For this test, the target named is NAD-dependent protein deacylase sirtuin-5, mitochondrial (Homo sapiens) (UniProt Q9NXA8). In words: blockers of sirtuin-5 deacylase activity – biochemical, fluorescence imaging, single point, set 5, primary screen (AID 652115). The following applies: Purified SirT5, succinyl-peptide AMC, trypsin-coupled fluorescence; at 15 µM; stronger effect = higher value.
Sequence of NAD-dependent protein deacylase sirtuin-5, mitochondrial (Homo sapiens) (Q9NXA8 whole entry, looked up): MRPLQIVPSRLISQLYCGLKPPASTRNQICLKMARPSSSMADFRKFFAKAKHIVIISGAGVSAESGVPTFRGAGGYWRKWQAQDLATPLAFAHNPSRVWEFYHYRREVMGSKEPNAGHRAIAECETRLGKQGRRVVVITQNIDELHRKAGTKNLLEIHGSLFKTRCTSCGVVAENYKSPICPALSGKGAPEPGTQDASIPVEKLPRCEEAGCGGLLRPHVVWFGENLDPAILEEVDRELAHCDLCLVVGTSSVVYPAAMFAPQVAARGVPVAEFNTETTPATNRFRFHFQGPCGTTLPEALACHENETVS
`CCOC(=O)[C@]12CCCC=C1N(CCC1=CCCCC1)C(=O)[C@H](CC(=O)N1CCSCC1)C2`: the inhibition was 0.458% (inactive).

With `C[C@H](O)C#Cc1ccc2c(c1)O[C@H](CN(C)Cc1ccccn1)[C@@H](C)CN([C@@H](C)CO)S2(=O)=O`, the inhibition is 2.94% (inactive).

For the compound `Cc1sc2c(c1C)c(=O)n(-c1ccccc1)c(=O)n2CC(=O)NCC1CCCO1` (configuration not stated), the inhibition was -4.65% (inactive).

With `CC(C)CC#Cc1ccc2c(c1)O[C@@H](CN(C)C(=O)c1ccccc1F)[C@H](C)CN([C@H](C)CO)S2(=O)=O`, the inhibition was 6.8% (inactive).

Turning to `CO[C@@H]1CN(C)C(=O)c2ccc(NC(=O)C3CCCCC3)cc2OC[C@@H](C)N(Cc2nccs2)C[C@@H]1C`, the inhibition was 3.01% (inactive).

As for `Nc1nc2c(ncn2[C@@H]2O[C@H](CNS(=O)(=O)N3CCc4ccccc4C3)[C@@H](O)[C@H]2O)c(=O)[nH]1`, the inhibition was 2.78% (inactive).

For the compound `C[C@H]1CN([C@@H](C)CO)S(=O)(=O)c2ccc(C3=CCCC3)cc2O[C@@H]1CN(C)Cc1ccccc1`, the inhibition is 24.3% (active).

With `CC(C)NC(=O)Nc1ccc2c(c1)CC(=O)N([C@H](C)CO)C[C@H](C)[C@H](CN(C)Cc1ccc3c(c1)OCO3)O2`, the inhibition is 4.37% (inactive).

Take `CCOC(=O)c1ccc(Nc2cc3ccccc3c(=O)[nH]2)cc1`: the inhibition is -0.372% (inactive).

For `CN(C)Cc1cn(CC[C@H]2CC[C@H](NS(=O)(=O)c3ccccc3)[C@@H](CO)O2)nn1`, the inhibition is -3.23% (inactive).

On to `CCN(CCn1cccn1)C(=O)CC1C(=O)NCCN1Cc1cccc(OC)c1OC` (configuration not stated), for which the inhibition was 16.5% (active).

For `COCOCCn1cc(CN2CCS(=O)(=O)N(Cc3ccc(-c4ccc(OC)cc4)cc3)C(CC(C)C)C2=O)nn1` (configuration not stated), the inhibition was 18.3% (active).

`CO[C@@H]1CN(C)C(=O)c2ccc(NC(=O)Nc3ccccc3)cc2OC[C@H](C)N(C(=O)CC2CC2)C[C@@H]1C`: the inhibition is 6.27% (inactive).

Consider `O=S1(=O)CC(N2CCN(CCO)CC2)CN1Cc1cn(Cc2ccc(Cl)cc2)nn1` (configuration not stated), for which the inhibition is 32.8% (active).

As to `C[C@@H]1CN([C@H](C)CO)S(=O)(=O)c2ccc(C#CCC3CCCC3)cc2O[C@H]1CN(C)Cc1ccc(C(=O)O)cc1`, the inhibition was 15.8% (active).

For the compound `CO[C@H]1CN(C)C(=O)c2ccc(NS(=O)(=O)c3cn(C)cn3)cc2OC[C@@H](C)N(CC2CC2)C[C@H]1C`, the inhibition is 10.4% (inactive).

In the case of `COC(=O)C(CC#Cc1ccc2c(c1)[C@]1(C(=O)N2)[C@H](c2ccc(O)cc2)N2[C@H](c3ccccc3)[C@H](c3ccccc3)OC(=O)[C@H]2[C@@H]1C(=O)NC[C@H](O)c1ccccc1)C(=O)OC`, the inhibition is 5.09% (inactive).

Consider `Cc1cc(C=O)c(C)n1-c1ccc(NC2CCCCC2)c([N+](=O)[O-])c1`, for which the inhibition was 2.63% (inactive).

In the case of `O=C(C[C@H]1CC[C@H]2[C@@H](COC[C@H](O)CN2Cc2nccs2)O1)NCc1ccc(Oc2ccccc2)cc1`, the inhibition is -0.449% (inactive).

For the compound `C[C@@H]1CN([C@@H](C)CO)C(=O)c2cc(/C=C/c3ccccc3)cnc2O[C@@H]1CN(C)C(=O)CN(C)C`, the inhibition was -20% (inactive).

Take `COc1cccc(S(=O)(=O)N(C)C[C@@H]2Oc3cc(C#CCN(C)C)ccc3S(=O)(=O)N([C@@H](C)CO)C[C@@H]2C)c1`: the inhibition is -0.424% (inactive).

Take `CO[C@@H]1CN(C)C(=O)c2cc(NC(=O)c3ccno3)ccc2OC[C@@H](C)N(S(C)(=O)=O)C[C@@H]1C`: the inhibition is 0.416% (inactive).

The values above are taken from PubChem BioAssay AID652115 (Broad Institute, 2013).
